Growth inhibition data for 21 molecules are collected here from PubChem BioAssay (NCI).

Experiment [1] can be described thus: NCI Yeast Anticancer Drug Screen. Data for the rad50 strain (AID 155).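 Note: 0% = growth of vehicle-only cultures of the same strain.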 Conditions: S. cerevisiae rad50 strain growth inhibition; at 50.0 µM; active compounds read high. The gist of the method: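 Genetically altered yeast (DNA repair pathway); compound treatment; growth inhibition vs vehicle ctrl.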
Experiment [2] in a line: NCI Yeast Anticancer Drug Screen. Data for the mec2-1 strain (AID 157). As to conditions: S. cerevisiae mec2-1 strain, at 50.0 µM, active compounds read high. The gist of the method: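 Mutant yeast (mec2-1) grown with compound; growth inhibition relative to vehicle control reported.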
The nature of experiment [3]: NCI Yeast Anticancer Drug Screen. Data for the sgs1 mgt1 strain (AID 161).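 Note: 0% = growth of cultures given vehicle only.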 Conditions: S. cerevisiae sgs1 mgt1 strain, at 50.0 µM, active compounds read high. A digest of the protocol:
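This yeast growth screen uses a strain with defined DNA-repair lesions; compound-treated growth is compared with vehicle-treated growth.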

Experiment [4] is described as follows: NCI Yeast Anticancer Drug Screen. Data for the cln2 rad14 strain (AID 165).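 Note: 0% = growth equal to vehicle treated cultures.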 As to conditions: S. cerevisiae cln2 rad14 strain, at 50.0 µM, active compounds read high. The gist of the method: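 Readout is yeast growth inhibition versus vehicle-treated controls, using a strain with cln2 and rad14 alterations exposed to compound.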
A short description of experiment [5]: NCI Yeast Anticancer Drug Screen. Data for the bub3 strain (AID 167). Conditions: S. cerevisiae bub3 mutant strain, at 50.0 µM, active compounds read high. A digest of the protocol:
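Yeast carrying a defined mutation is treated with each compound, and growth is compared with that of vehicle-exposed cells to give inhibition.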

A short description of experiment [6]: NCI Yeast Anticancer Drug Screen. Data for the mlh1 rad18 strain (AID 175). Conditions: S. cerevisiae mlh1 rad18 strain growth inhibition; at 50.0 µM; active compounds read high. The gist of the method: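 Genetically defined yeast (DNA repair-deficient) exposed to compounds; growth inhibition determined relative to vehicle.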

This is part of a sample that, as a whole, favours compounds with a hit. Of some 79,000 tested, about 15% had one in any assay. Values without a mark were called inactive. Calls of active or inactive are those of the source. Cut-off read from the data, not from the text of the source: active = growth inhibition above about 70%; inactive = the rest.

On to `O=C1c2ccccc2C(=O)N1CC(O)COCc1ccccc1` (stereo unspecified), for which the growth inhibition in experiment [1] was -17.8%; in experiment [2] it was -25.8%; in experiment [3], -31.7%; in experiment [4], -15.9%; in experiment [5], 25.6%; in experiment [6], -6.55%.

On to `CN(C)CCN(CCN(C)C)CCN(C)C`, for which the growth inhibition in experiment [1] is 6.85%; in experiment [2] it was -21.5%; in experiment [3], 12.3%; in experiment [4], 9.45%; in experiment [5], 25.1%; in experiment [6] it was 14.6%.

In the case of `O=C(CCBr)OCCOc1ccccc1`, the growth inhibition in experiment [1] was 1.55%; in experiment [2], -3.6%; in experiment [3], 4.2%; in experiment [4], -39.8%; in experiment [5], 4.95%; in experiment [6] it was 2.7%.

`CC[N+](C)(CC)c1ccccc1`: the growth inhibition is -4.35% in experiment [1]; -54.3% in experiment [2]; -18.6% in experiment [3]; 0.3% in experiment [4]; -33.5% in experiment [5]; 1.1% in experiment [6].

Turning to `OCc1ccc(CO)o1`, the growth inhibition in experiment [1] was 17.8%; in experiment [2], 15.7%; in experiment [3], -16.4%; in experiment [4], -1.55%; in experiment [5], 24.1%; in experiment [6], 5.4%.

Take `O=C(c1ccccc1)C12CCC3CC(CC(C3)C1)C2`: the growth inhibition in experiment [1] is -18.1%; in experiment [2] it was 8.25%; in experiment [3] it was 11.5%; in experiment [4], 6.05%; in experiment [5], 16.4%; in experiment [6] it was 9.65%.

With `Clc1ccc(C2OCCO2)cc1`, the growth inhibition in experiment [1] is 12.2%; in experiment [2], 3.95%; in experiment [3], 11.2%; in experiment [4], 3.35%; in experiment [5], -0.35%; in experiment [6], 14.3%.

Take `O=C(NO)/C(CC(=O)c1ccc(O)cc1)=N\O`: the growth inhibition was -8.9% in experiment [1]; -10.4% in experiment [2]; -6.9% in experiment [3]; -11.2% in experiment [4]; -3.7% in experiment [5]; 4.7% in experiment [6].

On to `Cc1nc2ccccc2c(=O)n1/N=C\c1ccc2c(c1)CCC2`, for which the growth inhibition was -1.7% in experiment [1]; -5.5% in experiment [2]; 15.8% in experiment [3]; 18.2% in experiment [4]; 23% in experiment [5]; 29.1% in experiment [6].

Turning to `CCCCCCCCCCCCCCCCCC(=O)c1ccc(OC)c(OC)c1`, the growth inhibition is -14.8% in experiment [1]; -12.8% in experiment [2]; -31.1% in experiment [3]; -37.5% in experiment [4]; -24.4% in experiment [5]; -1.25% in experiment [6].

For `NCCCCCC(CCN)SCC1OC(n2cnc3c(N)ncnc32)C(O)C1O` (stereo unspecified), the growth inhibition was 17.6% in experiment [1]; -2.45% in experiment [2]; -5.1% in experiment [3]; -7.45% in experiment [4]; -0.95% in experiment [5]; 25.9% in experiment [6].

Regarding `CCN(CC)c1ccc2c(C)cc(=O)oc2c1`, the growth inhibition in experiment [1] is 6.35%; in experiment [2], -10.6%; in experiment [3], 6.35%; in experiment [4], 3.8%; in experiment [5] it was 12.9%; in experiment [6] it was 0.9%.

As for `CCOC(=O)c1c(-c2ccc(Cl)cc2)c(C#N)c(=S)n(C2OC(COC(C)=O)C(OC(C)=O)C(OC(C)=O)C2OC(C)=O)c1C` (stereo unspecified), the growth inhibition was -0.4% in experiment [1]; -8.75% in experiment [2]; -1.75% in experiment [3]; 24.1% in experiment [4]; 17.5% in experiment [5]; 5.7% in experiment [6].

Turning to `CCC/C(Cl)=N\OC(=O)Nc1ccc(OC(F)(F)F)cc1`, the growth inhibition was 24% in experiment [1]; 24.8% in experiment [2]; 91% (active) in experiment [3]; 20.1% in experiment [4]; 28.8% in experiment [5]; 58.6% in experiment [6].

As to `O=C(/C=C/c1ccc(Cl)c(Cl)c1)c1ccccc1`, the growth inhibition in experiment [1] is -7.1%; in experiment [2], -52.9%; in experiment [3], -7.9%; in experiment [4], -16.9%; in experiment [5], 35%; in experiment [6], -59.4%.

Take `CC(=O)CC1CCCCCC1`: the growth inhibition in experiment [1] is 4.3%; in experiment [2], 4.3%; in experiment [3], 0.45%; in experiment [4] it was -11.3%; in experiment [5], 2.1%; in experiment [6], 6.3%.

In the case of `CCOC(=O)NC(=O)c1cn(CCCOC(=O)CCCCCCCCC(=O)OCCCn2cc(C(=O)NC(=O)OCC)c(=O)n(C)c2=O)c(=O)n(C)c1=O`, the growth inhibition in experiment [1] is -16.4%; in experiment [2] it was -25.1%; in experiment [3], -25.2%; in experiment [4] it was 6%; in experiment [5] it was 4.3%; in experiment [6] it was -23.7%.

On to `Cc1ccc(-n2c(O)c(N=Nc3ccccc3)c(=O)n(-c3ccccc3)c2=S)cc1`, for which the growth inhibition is 20.1% in experiment [1]; -15.7% in experiment [2]; 51.4% in experiment [3]; -30.7% in experiment [4]; -9.2% in experiment [5]; -9.85% in experiment [6].

For the molecule `CN(C)Cc1cc(C(=O)/C=C/c2ccccc2Cl)cc(CN(C)C)c1O`, the growth inhibition in experiment [1] was -47%; in experiment [2] it was -22.6%; in experiment [3], -27.4%; in experiment [4], -43.9%; in experiment [5], 3.9%; in experiment [6], -31.1%.

With `CC(=O)OC1C(C)OC(n2cnc3c(=O)[nH]cnc32)C(OC(C)=O)C1OC(C)=O` (stereo unspecified), the growth inhibition in experiment [1] was 37.1%; in experiment [2] it was 9.25%; in experiment [3] it was 16.4%; in experiment [4] it was -7.3%; in experiment [5], 6.25%; in experiment [6], 27.8%.

`COC(=O)C1=NOC(COc2ccc([N+](=O)[O-])cc2)C1` (stereo unspecified): the growth inhibition was 9.4% in experiment [1]; -2.9% in experiment [2]; 20.4% in experiment [3]; -8.55% in experiment [4]; -1.65% in experiment [5]; 19.1% in experiment [6].
